Screens deposited in PubChem by several laboratories.
This is a sample that favours compounds with a hit; in the whole collection about 4.3% have one here.
FAS-TE inh: inhibitors of human fatty acid synthase thioesterase domain; P49327; inhibition, % at 15 µM; recombinant FAS-TE, OMFH fluorogenic substrate, fluorescence endpoint; AID 602261; 0.67% of 360,000 active;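 active = compounds whose normalised, plate-corrected inhibition of enzyme fluorescence in the single-dose primary screen is 50% or more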
ADAM17 inh: ADAM17 inhibition, QFRET primary screen | AID 720648 | 0.83% of 370,000 active | inhibition, % at 6.95 µM | recombinant ADAM17, EDANS/DABCYL FRET peptide cleavage;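 active = inhibition above the mean of compounds lying between control limits plus 3 SD, set per campaign, cut at about 8.5% in these data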
Target sequence (P78536 215-824 limits assumed): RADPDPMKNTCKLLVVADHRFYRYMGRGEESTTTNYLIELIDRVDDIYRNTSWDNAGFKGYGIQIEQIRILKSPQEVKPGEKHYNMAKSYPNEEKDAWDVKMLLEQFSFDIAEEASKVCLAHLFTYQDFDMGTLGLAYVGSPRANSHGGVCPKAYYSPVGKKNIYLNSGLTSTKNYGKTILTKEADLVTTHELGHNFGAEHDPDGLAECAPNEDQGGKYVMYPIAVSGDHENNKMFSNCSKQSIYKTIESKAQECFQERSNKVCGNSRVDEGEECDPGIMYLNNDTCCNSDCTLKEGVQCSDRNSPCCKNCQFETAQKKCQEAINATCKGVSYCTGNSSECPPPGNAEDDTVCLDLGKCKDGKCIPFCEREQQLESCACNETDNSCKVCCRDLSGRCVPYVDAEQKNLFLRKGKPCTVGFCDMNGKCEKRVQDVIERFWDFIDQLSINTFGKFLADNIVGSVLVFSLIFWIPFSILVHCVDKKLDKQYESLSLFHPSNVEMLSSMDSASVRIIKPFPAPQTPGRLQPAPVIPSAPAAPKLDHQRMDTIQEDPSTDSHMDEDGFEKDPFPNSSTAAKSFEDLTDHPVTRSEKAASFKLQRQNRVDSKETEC
HGIII-sPLA2 inh: Inhibits HGIII-sPLA2 liposome hydrolysis, primary screen; 0.56% of 370,000 active; AID 743126; Q9NZ20; QFRET BODIPY PC-A2 liposome hydrolysis, fluorescence; inhibition, % at 12.2 µM;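 active = inhibition above mean plus 3 SD of compounds lying within the high and low control bounds, cut at about 19% in these data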
ADAM10 inh: ADAM10 inhibition, QFRET primary screen | O14672 | 0.62% of 370,000 active | recombinant ADAM10, EDANS/DABCYL FRET peptide cleavage, 3 h | inhibition, % at 7 µM;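 active = inhibition above a per-campaign cutoff equal to the mean of compounds falling between control-based bounds plus 3 SD, cut at about 20% in these data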
NR3A LBD binder: modulates the human NR3A ligand-binding domain. NR3A LBD differential scanning fluorimetry, Tm shift; 0% = protein alone, 100% = glycine-bound protein. Tm shift relative to glycine control, % at 25 µM. AID 1259313. 2.5% of 340,000 active;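 active = melting temperature shift of at least 10% of the positive control shift, at one fixed dose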
Of the large screens only hits and unclear results are named; the others gave an inactive call.

c1ccc2c(c1)OCc1nccn1-2	none (no result: FAS-TE inh, NR3A LBD binder)
CCOC(=O)[C@]12CCCC3=C1N(CCC3)C(=O)[C@@H](CC(=O)N1CCC(c3ccccc3)CC1)C2	none (no result: FAS-TE inh, NR3A LBD binder)
CC(=O)Nc1cccc(NC(=S)Nc2ccc(F)c(Cl)c2)c1	NR3A LBD binder 12.3
CCCc1c(C(=O)N/N=C/c2ccccc2OCc2ccc(F)cc2)nnn1-c1nonc1N	none
O=C(NCc1ccccc1)[C@@H]1CCCN1C(=O)[C@H]1CCCN1C(=O)c1cccs1	none (no result: FAS-TE inh, NR3A LBD binder)
Cc1[nH]nc(SCC(=O)Nc2ccc(C#N)cc2)c1[N+](=O)[O-]	NR3A LBD binder 31
COC(=O)c1c(-c2ccc(SC)cc2)sc2ccc(OC)cc12	NR3A LBD binder 13
CCC(=O)N1CCN(c2ccccc2NC(=O)c2ccc(-c3cccc([N+](=O)[O-])c3)o2)CC1	FAS-TE inh 51.3
CCOC(=O)/C(C#N)=C1/C=CN(c2ccccc2)C=N1	NR3A LBD binder 14
O=C(/C=C/c1cccc([N+](=O)[O-])c1)Nc1cccc(NC(=O)c2cccs2)c1	NR3A LBD binder 10.7
C=CCN1C(=O)[C@@H](CC(=O)NCC23CC4CC(CC(C4)C2)C3)[C@]2(C(=O)OCC)CCCCC/C=C/12	none (no result: FAS-TE inh, NR3A LBD binder)
CC(C)(C)NC(=O)COC(=O)c1ccccc1NC(=O)c1ccco1	none
O=C(O)c1ccc(/C=N/Nc2ccc(F)cc2F)cc1	none
COCc1cc(N2CCNC[C@H]2C)ccc1N1CCN(Cc2ccccc2)[C@@H](C)C1	none (no result: FAS-TE inh, NR3A LBD binder)
Cc1ccc(-n2c(-c3ccccc3)n[nH]c2=S)cc1	none
O=S(=O)(NN=Cc1ccc(O)cc1O)c1cc(Cl)c(Cl)cc1Cl	NR3A LBD binder 22
c1ccc2[nH]c(-c3cnco3)cc2c1	NR3A LBD binder 11.2
CCCC(=O)N(c1ccc(OC)cc1)C1C=CS(=O)(=O)C1 (configuration not stated)	none
Cc1c(NS(=O)(=O)c2cc(C(=O)Nc3ccc(F)cc3Cl)ccc2Cl)c(=O)n(-c2ccccc2)n1C	none
Cc1cc(C)cc(C(=O)OCCCN(C)C2CN(Cc3cn(Cc4cccc(F)c4)nn3)S(=O)(=O)C2)c1 (configuration not stated)	none (no result: FAS-TE inh, NR3A LBD binder)
COC(=O)[C@@]1(Cc2ccc(OC)cc2)[C@H]2c3cc(C(=O)N4CCCC4)n(CCN4CCOCC4)c3C[C@H]2CN1C(=O)c1ccccc1	none (no result: NR3A LBD binder)
O=C(O)c1ccccc1-c1ccc(/C=c2\sc3nc4cc(Br)cnc4n3c2=O)o1	NR3A LBD binder 15.8 (no result: ADAM17 inh, HGIII-sPLA2 inh, ADAM10 inh)
C=C(C)CSc1nnc(-c2cc(-c3ccc(OC)cc3)n[nH]2)n1N	none (no result: FAS-TE inh, NR3A LBD binder)
Cc1cc(=O)[nH]c(SCC(=O)Nc2ncc(S(=O)(=O)c3ccc([N+](=O)[O-])cc3)s2)n1	none
FC(F)(F)c1cnc(NNC(=S)Nc2ccccc2)c(Cl)c1	none (no result: NR3A LBD binder)
Cc1ccc(NC(=O)CSc2nc(N)c3c4c(sc3n2)CSC(C)(C)C4)cc1	NR3A LBD binder 24
CCOc1ccc(NC(=S)NC(=O)c2c(Br)cnn2C)c([N+](=O)[O-])c1	none
COc1ccc(Cl)cc1NC(=O)COC(=O)c1cc(NS(=O)(=O)c2cccs2)ccc1O	NR3A LBD binder 25.3
O=C(Nc1cccnc1)Nc1ccc(F)c(Cl)c1	NR3A LBD binder 25
CCOc1ccc(CCNC(=O)C2CCCCC2)cc1OCC	none (no result: FAS-TE inh, NR3A LBD binder)
CC(C)n1c(O)c(/C=C2\C=NN=C2c2ccccc2)sc1=S	NR3A LBD binder 10.9
Cc1c(C(=O)Nc2cccc([N+](=O)[O-])c2)csc1-c1ccccc1	NR3A LBD binder 13
O=C(COc1ccc2c3c(c(=O)oc2c1)CCC3)N1CCCC1	none
O=C1C2C3C=CC(C3)C2C(=O)N1c1ccc(-c2nc(-c3ccccc3)nc3ccccc23)cc1 (configuration not stated)	none (no result: FAS-TE inh, NR3A LBD binder)
Oc1cccc2c(NC(=S)Nc3ccc(SC(F)F)cc3)cccc12	NR3A LBD binder 25
S=c1[nH]nc(COc2ccc(Cl)cc2)n1Cc1ccco1	none
O=C(NNC(=O)c1ccncc1)Nc1ccc(N=Nc2ccccc2)cc1	NR3A LBD binder 21
NC(=O)C1CCN(c2nc(-c3ccc4c(c3)CCO4)cs2)CC1	none (no result: FAS-TE inh, NR3A LBD binder)
COc1ccc(-c2csc3ncnc(N4CCN(Cc5ccccc5)CC4)c23)cc1	NR3A LBD binder 14
CC(=O)Nc1ccc(NC(=O)c2nc(S(=O)(=O)Cc3ccccc3)ncc2Cl)cc1	none
COc1ccc(CCN2C(=O)C(Oc3ccccc3)C2c2ccc3c(c2)OCO3)cc1 (configuration not stated)	NR3A LBD binder 12
Cc1ccc2c(c1)C(=O)CC(c1ccc3c(c1)OCCO3)O2 (configuration not stated)	none
O=C(Nc1ccc(Oc2ccc(NC(=O)Nc3ccccc3Cl)cc2)cc1)Nc1ccccc1Cl	NR3A LBD binder 22
Cc1ccccc1NC(=O)OC1CCC12CCCCC2 (configuration not stated)	none (no result: FAS-TE inh, NR3A LBD binder)
O=C(Cc1ccccc1)Nc1ccc(C(=O)Nc2ccc(O)cc2)cc1	NR3A LBD binder 35
Cc1ccc(S(=O)(=O)N2C[C@H]3[C@H]4C(=O)N(C5CCCCC5)C(=O)[C@H]4CC(=O)[C@H]3[C@@H]2c2ccccc2F)cc1	none (no result: NR3A LBD binder)
C=CCn1c(O)c(N=Nc2ccccc2O)c2ccccc21	NR3A LBD binder 15
COc1ccc(C(=O)NCc2nnc(SCC(=O)NCc3ccc(F)cc3)o2)cc1	NR3A LBD binder 11
O=C(Nc1ccc(F)cc1)Nc1c(-c2ccc(F)cc2)nc2ncccn12	none (no result: FAS-TE inh, NR3A LBD binder)
Cc1sc(NC(=O)c2sc3nc4c(C)cccc4cc3c2N)c(C#N)c1C	NR3A LBD binder 19
CCOCCCNC(=S)N(Cc1ccccc1)Cc1nc2ccccc2c(=O)[nH]1	none
O=C(CSc1ncnc2nc[nH]c12)N1CCOCC1	NR3A LBD binder 10.5
O=C(NCc1ccc(Cl)cc1)O[C@H]1CC[C@@]23CCCN2C(=O)CCC[C@H]3C1	none (no result: FAS-TE inh, NR3A LBD binder)
COc1ccc(N2CCN(S(=O)(=O)c3ccc(-c4cnc(C5CC5)o4)cc3)CC2)cc1	none (no result: ADAM17 inh, HGIII-sPLA2 inh, ADAM10 inh)
O=C(Nc1cccc([N+](=O)[O-])c1)c1cc2ccccc2cc1O	NR3A LBD binder 27
CN(C)C(=O)CCc1ccc2c3c([nH]c2c1)[C@]1(CCC2CCCC2)[C@@H](C(=O)N2CCOCC2)C[C@H](CC(=O)NC(C)(C)C)C(=O)N1CC3	none
Cc1c(C(=O)Nc2ccc3c(c2)OCCO3)sc2nc(-c3ccccc3)cn12	NR3A LBD binder 27.1
Fc1ccccc1-c1nc(-c2ccc(Cl)cc2)no1	NR3A LBD binder 21.4
Cc1ccc(Nc2nnc(SCC(=O)c3ccc(O)cc3O)s2)cc1	NR3A LBD binder 26
COc1ccc(S(=O)(=O)n2[nH]c(=O)c(CCO)c2C)c([N+](=O)[O-])c1	NR3A LBD binder 16
O=[N+]([O-])c1ccc(/C=C/C2=NN(c3ccccc3)C(c3ccco3)C2)o1 (configuration not stated)	NR3A LBD binder 199
O=S(=O)(NCc1ccc(Cl)cc1)c1ccc(Br)cc1C1CC[C@@H](O)C1 (some centres not stated)	none (no result: FAS-TE inh, NR3A LBD binder)
CN(C)S(=O)(=O)N1CCC(Oc2ccc(C(=O)NCCc3cscn3)cc2)CC1	NR3A LBD binder 12.6
